From PubChem BioAssay AID1619 (SRMLSC, 2009) come the findings set out here.

Molecules are shown by their SMILES. In all, about 220,000 compounds went through this assay and about 830 (0.38%) were called active. The list is a sample of the results. Potency and affinity values are given separately. A number with no mark means an inactive call.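 Rule for the calls: active = compound inhibiting the enzyme by more than half at any dose during confirmatory dose-response retesting; inconclusive = strong single-dose inhibitors picked by rank but not retested; inactive = the rest.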

The target of this experiment is Leucine aminopeptidase (Plasmodium falciparum (isolate 3D7)) (UniProt Q8IL11). Description: P. falciparum M17LAP inhibitors, primary screen, biochemical, fluorogenic H-Leu-NHMec substrate, 1536-well (AID 1619).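 Note: plate controls were full reaction with DMSO carrier for no effect and no enzyme background for full effect.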 The note with it: recombinant M17LAP, H-Leu-NHMec fluorogenic kinetic assay; at 30 µM; active compounds read high.
Leucine aminopeptidase (Plasmodium falciparum (isolate 3D7)), sequence (Q8IL11 whole entry, looked up): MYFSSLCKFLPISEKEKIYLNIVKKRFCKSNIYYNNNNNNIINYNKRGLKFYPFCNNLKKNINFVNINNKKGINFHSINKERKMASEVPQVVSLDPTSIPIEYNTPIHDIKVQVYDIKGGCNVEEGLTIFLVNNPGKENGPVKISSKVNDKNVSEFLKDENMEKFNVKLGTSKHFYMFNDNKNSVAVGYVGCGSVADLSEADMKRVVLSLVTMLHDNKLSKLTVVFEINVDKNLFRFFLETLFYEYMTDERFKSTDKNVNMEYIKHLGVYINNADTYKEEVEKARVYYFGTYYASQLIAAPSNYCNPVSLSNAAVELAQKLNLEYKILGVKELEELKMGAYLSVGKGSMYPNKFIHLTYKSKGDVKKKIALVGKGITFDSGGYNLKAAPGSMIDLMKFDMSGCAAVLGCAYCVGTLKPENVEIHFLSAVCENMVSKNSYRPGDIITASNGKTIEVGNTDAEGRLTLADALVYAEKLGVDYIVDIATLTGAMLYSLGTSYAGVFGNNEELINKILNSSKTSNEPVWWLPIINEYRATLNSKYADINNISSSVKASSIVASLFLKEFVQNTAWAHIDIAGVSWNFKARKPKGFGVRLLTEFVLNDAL
In the case of `CCC1=Nc2cc(C(=O)O)ccc2Sc2ccc(Cl)cc21`, the inhibition was 7.99%.
The figure for `CCOc1ccccc1Nc1nnc(SCC(=O)Nc2ccc3[nH]c(=O)[nH]c3c2)s1` is -4.13%.
In the case of `Cc1ccc(C(=O)NC(Cc2c[nH]c3ccccc23)C(=O)O)cc1` (stereo not drawn), the inhibition was 17.6%.
The figure for `CCOc1ccccc1Nc1nnc(SCC(=O)Nc2cc(C)on2)s1` is -0.81%.
The same measure for `Cc1ccc(C)c(OCC(=O)NC(Cc2c[nH]c3ccccc23)C(=O)O)c1` (stereo not drawn): -8.94%; for `CC(C)C(=O)Nc1nc2c(c(=O)[nH]1)CCCC2`: 3.8%.
The same measure for `CCc1n[n+](CC(=O)c2ccccc2)c(N)s1`: -0.05%; for `COc1ccc(-c2[nH]ncc2/C=C(/C#N)C(=O)NC2CCCCC2)cc1`: 0.03%.
With `COc1ccc(-c2[nH]ncc2/C=C(/C#N)C(=O)NC2CCCCCC2)cc1`, the inhibition is -2.26%.
The same measure for `O=C(c1cc(-c2ccccc2)on1)N1CCN(Cc2ccc3c(c2)OCO3)CC1`: -6.81%; for `Cc1ccccc1NC(=O)CSc1ccsc1[N+](=O)[O-]`: 8.37%; for `CCc1ccccc1NC(=O)CSc1ccsc1[N+](=O)[O-]`: 6.13%.
On to `Cc1cccc(C(=O)N2CCCCCC2)c1[N+](=O)[O-]`, for which the inhibition was -0.16%.
The same measure for `CCN1CCN(CC(O)COCc2ccccc2)CC1` (stereo not drawn): 8.64%; for `CCCN(C(=O)/C=C/c1ccco1)c1c(N)n(Cc2ccccc2)c(=O)[nH]c1=O`: 12.1%; for `Cn1nnnc1SCC1=C(C(=O)O)N2C(=O)C(NC(=O)C3CC3c3ccccc3)C2SC1` (stereo not drawn): 20.4%.
With `Cc1nn(C(C)C(=O)NC2C(=O)N3C(C(=O)O)=C(CSc4nnnn4C)CSC23)cc1Cl` (stereo not drawn), the inhibition was 48.7%.
The figure for `COc1ccc(Cn2cnc3c([N+](=O)[O-])c(C)c(C)cc32)cc1` is 16.7%.
Turning to `O=C(Cc1csc(N2CCOCC2)n1)N/N=C/c1ccc(F)cc1`, the inhibition is 45.5%.
Consider `COc1ccccc1NC(=O)Nc1cc(C(C)C)ccc1C`, for which the inhibition was 3.16%.
On to `CCOc1cc(/C=C2\C(=O)N(CCc3ccc(OC)c(OC)c3)C(C)=C2C(=O)OC)ccc1O`, for which the inhibition was 7.43%.
The figure for `COc1cc(/C=C2/NC(=O)N(Cc3ccccc3F)C2=O)ccc1O` is -1.31%; for `COc1ccc(C(=O)Nc2ccc(Cl)cc2C(=O)NCCN2CCOCC2)cc1` it is 5.43%.
The same measure for `Cc1ccc(S(=O)(=O)NNC(=O)CC#N)cc1`: 5.13%.
The same measure for `N=C1S/C(=C\c2ccco2)C(=O)N1c1ccc2c(c1)OCO2`: 6.49%; for `COc1cc(/C=C2\SC(=N)N(c3ccc4c(c3)OCO4)C2=O)cc(OC)c1O`: 1.69%; for `COc1ccccc1N1C(=N)S/C(=C\c2ccc(-c3ccccc3C(=O)O)o2)C1=O`: 61.1%.
As to `Cc1cccc(NC(=O)CN2C(=O)S/C(=C\c3ccc(-c4cccc(C(=O)O)c4C)o3)C2=O)c1`, the inhibition was 4.08%.
